Source: PubChem
CYP2C9 inhib: human CYP2C9 inhibition; P11712; CYP2C9 Supersomes, luciferin-H conversion, luminescence; inhibition, % at 5 µM; 96,000 tested, 20% active; AID 777;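 active = blocking of liver enzyme CYP2C9 beyond about 50% at 5 µM, limit read from the data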
PostGolgi ctrl: growth of the yeast control strain, post-Golgi counter-screen | efflux-deficient yeast background strain, growth absorbance A615, 16 h | inhibition, % at 10 µM | AID 738 | 98,000 tested, 5% active
PostGolgi yeast: growth inhibition of a yeast mutant, post-Golgi transport screen. post-Golgi transport phenotypic cell assay. inhibition, % at 10 µM. 98,000 tested, 0.9% active. AID 739;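 note: yeast cells grown in 1536-well plates; yeast grown about 18 h at 30C before absorbance read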
CYP2C19 inh: inhibitors of human CYP2C19; P33261; CYP2C19 Supersomes, luciferin-H EGE luminescence, 30 min; inhibition, % at 5 µM; 96,000 tested, 21% active; AID 778;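 active = CYP2C19 inhibition above a set limit at 5 µM in the primary screen, cut at about 50% in these data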;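 note: plate controls were negative control wells for no effect and 2.5 mM tranylcypromine positive control for full effect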
Target sequence (P33261 whole entry, looked up): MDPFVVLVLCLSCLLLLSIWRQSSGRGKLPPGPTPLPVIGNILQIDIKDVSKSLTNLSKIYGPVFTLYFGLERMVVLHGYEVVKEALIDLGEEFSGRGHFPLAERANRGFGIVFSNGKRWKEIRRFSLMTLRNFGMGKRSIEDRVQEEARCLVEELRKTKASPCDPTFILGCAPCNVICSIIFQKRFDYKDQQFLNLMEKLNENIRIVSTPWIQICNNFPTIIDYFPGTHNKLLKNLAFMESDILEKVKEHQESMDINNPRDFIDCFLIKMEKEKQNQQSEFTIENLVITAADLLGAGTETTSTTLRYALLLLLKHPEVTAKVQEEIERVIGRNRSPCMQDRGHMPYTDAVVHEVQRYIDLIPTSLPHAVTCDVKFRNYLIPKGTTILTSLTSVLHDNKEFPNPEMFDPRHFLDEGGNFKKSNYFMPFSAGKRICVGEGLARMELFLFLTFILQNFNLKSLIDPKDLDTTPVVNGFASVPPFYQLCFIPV
CYP2C9 activ: increases human cytochrome P450 2C9 activity. P11712. recombinant CYP2C9, luciferin-H conversion, luminescence; stronger effect = higher value; factor 1 = untreated enzyme, 0 = blocked. activation factor at 5 µM. 96,000 tested, 1.4% active. AID 1024;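 active = activation factor of 2 or more for CYP2C9 at a 5 µM dose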;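 note: 0 = sulfaphenazole-blocked wells and 1 = vehicle-only wells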
CYP2C19 activ: cytochrome P450 2C19 (human) activation. P33261. recombinant CYP2C19, luciferin-H EGE luminescence; stronger effect = higher value; 0 = fully inhibited enzyme, 1 = untreated enzyme. activation factor at 5 µM. 96,000 tested, under 10 active;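 active = activation factor of at least 2 at 5 µM in the primary screen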;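 note: 0 = wells with 2.5 mM tranylcypromine and 1 = vehicle-only wells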
The depositor's hits bear a star; / = not tested or not shown. An excerpt weighted towards active compounds, which were near 32% of everything screened. Cut-off read from the data, not from the text of the source, unless noted: active = inhibition above about 30%; inactive = the rest.

SMILES	CYP2C9 inhib	PostGolgi ctrl	PostGolgi yeast	CYP2C19 inh	CYP2C9 activ	CYP2C19 activ
COc1ccc(C(NC(=O)c2ccco2)c2ccc(OC)c(OC)c2)cc1OC	61*	0	4	72*	0.4	0.3
CCN(CC)S(=O)(=O)c1ccc2nc(NC(=O)c3cccs3)sc2c1	62*	8	-3	12	0.4	0.9
COc1ccc(CNC(=O)C23CN(Cc4ccccc4)CC2C(c2ccc([N+](=O)[O-])cc2)=NO3)cc1 (stereo unspecified)	9	4	7	37	0.9	0.6
COc1ccccc1N1CCN(CC(=O)Nc2ccc(C)c(F)c2)CC1	15	10	-1	16	0.9	0.8
Cc1ccc(/C=N/NC(=O)CSCc2ccc(Cl)cc2)cc1	28	18	0	25	0.7	0.7
O=C(c1ccccc1)N1CCN2C(=O)c3ccccc3C12c1ccc(Cl)cc1 (stereo unspecified)	31	10	-5	63*	0.7	0.4
Cc1cc(C)nc(Sc2c(F)c(F)c(C(F)(F)F)c(F)c2F)n1	-4	-5	2	-2	1	1
COC(=O)C1=CN(C)C=C(C(=O)OC)C1c1ccc(O)c(OC)c1	-4	4	18	-7	1	1.1
CN1C(=C2C(=O)OC(C)(C)OC2=O)Sc2ccccc21	-11	4	-6	17	1.1	0.8
COc1cccc(CNCC(O)(c2ccc(Cl)cc2)c2ccc(Cl)cc2)c1	32	25	3	30	0.7	0.7
Cc1ccc(Cn2c(SCC(=O)N/N=C/c3ccc(C)o3)nc3ccccc32)cc1	19	9	1	6	0.8	0.9
CCOCCCNC(=O)C(NC(=O)CC1NC(=O)NC1=O)c1ccc(Cl)cc1 (stereo unspecified)	-4	9	5	-13	1	1.1
COc1ccccc1C1Nc2cccc3cccc(c23)N1	45	6	22	70*	0.6	0.3
CCC(=O)N1CCN(c2ccc(Cl)cc2NC(=O)Cc2ccc(Cl)cc2)CC1	45	30	0	51*	0.5	0.5
Cc1ccc(SCC(=O)N(Cc2nc(-c3ccccc3)no2)C(C)C)cc1	79*	30*	-5	77*	0.2	0.2
CCOc1cc(/C=N\NC(=O)c2ccc(NC(=O)CC)cc2)ccc1OC(=O)c1ccccc1	9	9	-3	-6	0.9	1.1
N#Cc1c(NCCCO)nc(-c2ccco2)c2c1CCCC2	92*	3	-10	61*	0.1	0.4
NC(=O)SCC(=O)Nc1cccc(Cl)c1	18	2	-8	43	0.8	0.6
O=C(c1cc2ccccc2oc1=O)N(Cc1ccc2c(c1)OCO2)Cc1ccco1	92*	42*	-8	96*	0.1	0
Cc1ccc(C(=O)CC(=O)c2cccc(F)c2)c(O)c1	72*	27	4	95*	0.3	0
CCCCNC(=O)CSc1nc2ccsc2c(=O)n1C1CCN(C(=O)OCC)CC1	56*	3	10	36	0.4	0.6
Cc1cc(NC(=O)c2cnn3c(C(F)F)cc(-c4ccccc4)nc23)no1	13	-6	-1	2	0.9	1
N#CC1=C(N)Oc2n[nH]c(-c3cccs3)c2C1c1cccnc1 (stereo unspecified)	69*	-9	1	70*	0.3	0.3
O=C(CSc1nnc(-c2ccco2)n1Cc1ccccc1)OC1CCCCC1	-6	21	-4	21	1.1	0.8
CCOC(=O)CC1=NC(=O)CS1	-8	-4	6	-8	1.1	1.1
SMILES	CYP2C9 inhib	PostGolgi ctrl	PostGolgi yeast	CYP2C19 inh	CYP2C9 activ	CYP2C19 activ
Cn1c(=O)cc(-c2ccccc2)c2ccccc21	96*	21	-4	87*	0	0.1
COc1cc(/C=N/NC(=O)/C(=C\c2ccc([N+](=O)[O-])cc2)NC(=O)c2ccccc2)cc(OC)c1O	32	-3	5	44	0.7	0.6
Cc1cccc(OCC(=O)N2CCC(c3ccccc3)C2)c1 (stereo unspecified)	14	22	2	46	0.9	0.5
Cc1ccc(SCCC(=O)Nc2cccc(N(C)S(C)(=O)=O)c2)cc1	83*	-13	7	91*	0.2	0.1
CCO/C(C)=N/n1c2nc3ccccc3nc2c2c(=O)n(CC(C)C)c(C)nc21	2	6	-3	4	1	1
CCOC(=O)c1cccc(NC(=O)C2CCN(S(=O)(=O)c3cnc[nH]3)CC2)c1	100*	-3	0	99*	0	0
COC(=O)Cc1csc(N)n1	-10	6	-11	-7	1.1	1.1
CNC(=S)NNC(=O)CCn1nc(C)c(Br)c1C	-34	37*	-13	22	1.3	0.8
